# Measurements from PubChem BioAssay (NCATS).
# Values without a mark were called inactive. The source made the active and inactive calls. Calls come from the whole dose curve; as a rule, active = well fitted curve in the direction sought with a large enough effect; inconclusive = small, poorly fitted or top-dose-only effect, or another doubt; inactive = no such curve, though single readings can be large; an effect the other way counts as inactive or inconclusive.
# Test: Cellular Toxicity (caspase-3) HUV-EC-C (AID 656)
# Conditions: HUV-EC-C cells, caspase-3 activation (apoptosis), vehicle = 0, 100 µM tamoxifen = 100%; series mostly up to 92.2 µM; caspase-3 activation: at the top concentration
# How it was run: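 qHTS; HUV-EC-C, 1000 cells/well; 5 hr settle, 16 hr cmpd, 37°C; Caspase-Glo 3/7, 20 min RT; luminescence. Norm: DMSO = 0%, tamoxifen 100 uM = 100%. Hill-fit AC50.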
SMILES,caspase-3 activation [%],outcome
CCCN(CCC)C(=O)SCC,-1.36,
COc1ccc2nc(N)sc2c1,-4.04,
ClCCCl,2.08,
CCC(O)OC(O)CC (centres undefined),,inactive
C=Cc1ccccc1Cl,-2.58,
c1ccc2c(c1)c1cccc3ccc4cccc2c4c31,0.264,
Cc1cccc([N+](=O)[O-])c1C,-1.32,
CCCCCCCCO,-1.39,
CC(C)=CCCC(C)CCO (centres undefined),-1.13,
O=[N+]([O-])c1cccc(Cl)c1Cl,1.74,
CCO[Si](CCCN)(OCC)OCC,0.861,
Clc1cc(Cl)c(Cl)cc1Cl,0.516,
CCO,-1.03,
C=CC(=O)OCCOCCOCCOCCOC(=O)C=C,,inactive
Clc1cc(Cl)c(Cl)c(Cl)c1Cl,1.02,
CCCCC(CC)CN (centres undefined),,inactive
O=NO,,inactive
c1ccc2c(c1)[nH]c1ccccc12,0.203,
OCCNCCO,1.42,
Nc1ccc(Cl)cc1Cl,-3.64,
CCC(C)c1ccccc1O (centres undefined),,inactive
CC1=CC(C)(C)Nc2ccccc21,,inactive
CN(C)C=O,,inactive
Cc1ccc(N)c([N+](=O)[O-])c1,0.555,
CCCCOCCO,,inactive
CC(=O)OC/C=C(\C)CCC=C(C)C,-4.6,

# Test: Cellular Toxicity (caspase-3) SHSY5Y (AID 657);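 note: cells exposed to compound for 16 hours at 37 °C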
# Conditions: SH-SY5Y caspase-3 activation, DMSO zero, 10 µM staurosporine = 100%; series mostly up to 91.7 µM; caspase-3 activation: at the top concentration
# How it was run: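 qHTS, SH-SY5Y, 1500 cells/well, 5 h pre-incubation 37 °C; compound 16 h 37 °C; Caspase-Glo 3/7 1 h RT; luminescence. Norm.: DMSO = 0, 10 uM staurosporine = 100%. Hill fit → AC50.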
SMILES,caspase-3 activation [%],outcome
CCCN(CCC)C(=O)SCC,-0.0332,
COc1ccc2nc(N)sc2c1,-1.93,
ClCCCl,1.12,
CCC(O)OC(O)CC (centres undefined),,inactive
C=Cc1ccccc1Cl,0.556,
c1ccc2c(c1)c1cccc3ccc4cccc2c4c31,-1.88,
Cc1cccc([N+](=O)[O-])c1C,1.33,
CCCCCCCCO,-1.14,
CC(C)=CCCC(C)CCO (centres undefined),2.98,
O=[N+]([O-])c1cccc(Cl)c1Cl,0.606,
CCO[Si](CCCN)(OCC)OCC,3.51,
Clc1cc(Cl)c(Cl)cc1Cl,-0.0649,
CCO,3.12,
Clc1cc(Cl)c(Cl)c(Cl)c1Cl,-1.06,
CCCCC(CC)CN (centres undefined),,inactive
O=NO,,inactive
c1ccc2c(c1)[nH]c1ccccc12,1.01,
OCCNCCO,1.14,
Nc1ccc(Cl)cc1Cl,-1.47,
CCC(C)c1ccccc1O (centres undefined),,inactive
CC1=CC(C)(C)Nc2ccccc21,,inactive
CN(C)C=O,,inactive
Cc1ccc(N)c([N+](=O)[O-])c1,1.76,
CCCCOCCO,,inactive
CC(=O)OC/C=C(\C)CCC=C(C)C,-0.951,

# Test: Cellular Toxicity (caspase-3) BJ (AID 658);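 note: cells exposed to compound for 16 hours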
# Conditions: BJ fibroblasts, luminescence, normalized: DMSO 0%, staurosporine 100%; series mostly up to 91.7 µM; caspase-3 activation: at the top concentration
# How it was run: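 Caspase-Glo 3/7 luminescence, read 1 hr after reagent at room temperature, in normal BJ fibroblasts exposed 16 hours at 37 °C. AC50 values from Hill-equation concentration-response, scaled between DMSO basal and 10 uM staurosporine as 100%.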
SMILES,caspase-3 activation [%],outcome
CCCN(CCC)C(=O)SCC,-1.42,
COc1ccc2nc(N)sc2c1,-2.69,
ClCCCl,0.572,
CCC(O)OC(O)CC (centres undefined),,inactive
C=Cc1ccccc1Cl,-0.75,
c1ccc2c(c1)c1cccc3ccc4cccc2c4c31,-0.885,
Cc1cccc([N+](=O)[O-])c1C,0.182,
CCCCCCCCO,-1.04,
CC(C)=CCCC(C)CCO (centres undefined),3.93,
O=[N+]([O-])c1cccc(Cl)c1Cl,-0.217,
CCO[Si](CCCN)(OCC)OCC,-0.0984,
Clc1cc(Cl)c(Cl)cc1Cl,-1.32,
CCO,2.61,
C=CC(=O)OCCOCCOCCOCCOC(=O)C=C,11.6,
Clc1cc(Cl)c(Cl)c(Cl)c1Cl,-1.19,
CCCCC(CC)CN (centres undefined),,inactive
O=NO,,inactive
c1ccc2c(c1)[nH]c1ccccc12,-0.713,
OCCNCCO,-1.67,
Nc1ccc(Cl)cc1Cl,2.53,
CCC(C)c1ccccc1O (centres undefined),,inactive
CC1=CC(C)(C)Nc2ccccc21,,inactive
CN(C)C=O,,inactive
Cc1ccc(N)c([N+](=O)[O-])c1,-0.476,
CCCCOCCO,,inactive
CC(=O)OC/C=C(\C)CCC=C(C)C,-0.0329,

# Test: Cellular Toxicity (caspase-3) MRC-5 (AID 659)
# Conditions: MRC-5 cells, luminescence, normalized: DMSO 0%, 10 µM staurosporine 100%; series mostly up to 91.7 µM; caspase-3 activation: at the top concentration
# How it was run: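 Luminescent Caspase-Glo 3/7 read-out (1 h, room temperature) after a 16 h, 37 °C compound exposure of MRC-5 lung fibroblasts at 1500 cells/well. Concentration-response AC50 from Hill equation; 0% DMSO, 100% 10 uM staurosporine.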
SMILES,caspase-3 activation [%],outcome
CCCN(CCC)C(=O)SCC,1.89,
COc1ccc2nc(N)sc2c1,-2.32,
ClCCCl,0.636,
CCC(O)OC(O)CC (centres undefined),,inactive
C=Cc1ccccc1Cl,0.554,
c1ccc2c(c1)c1cccc3ccc4cccc2c4c31,-2.42,
Cc1cccc([N+](=O)[O-])c1C,2.14,
CCCCCCCCO,-1.11,
CC(C)=CCCC(C)CCO (centres undefined),0.0996,
O=[N+]([O-])c1cccc(Cl)c1Cl,-0.533,
CCO[Si](CCCN)(OCC)OCC,-0.992,
Clc1cc(Cl)c(Cl)cc1Cl,2.1,
CCO,4.48,
C=CC(=O)OCCOCCOCCOCCOC(=O)C=C,22.6,
Clc1cc(Cl)c(Cl)c(Cl)c1Cl,-0.641,
CCCCC(CC)CN (centres undefined),,inactive
O=NO,,inactive
c1ccc2c(c1)[nH]c1ccccc12,-2.03,
OCCNCCO,2.38,
Nc1ccc(Cl)cc1Cl,0.749,
CCC(C)c1ccccc1O (centres undefined),,inactive
CC1=CC(C)(C)Nc2ccccc21,,inactive
CN(C)C=O,,inactive
Cc1ccc(N)c([N+](=O)[O-])c1,1.77,
CCCCOCCO,,inactive
CC(=O)OC/C=C(\C)CCC=C(C)C,-1.14,

# Test: Cellular Toxicity (caspase-3) Mesangial (AID 660);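 note: combined caspase 3 and 7 activity read by Caspase-Glo luminescence; cells exposed to compound for 16 h before the caspase read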
# Conditions: mesangial cells, normalized: DMSO 0%, 100 µM tamoxifen 100%; series mostly up to 91.7 µM; caspase-3 activation: at the top concentration
# How it was run: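 Luminescent Caspase-Glo 3/7 readout (aminoluciferin substrate cleavage, 20 min RT) after 16 h compound exposure at 37 °C of normal human mesangial cells. Signal increase normalized between DMSO basal and 100 uM tamoxifen; Hill-equation AC50.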
SMILES,caspase-3 activation [%],outcome
CCCN(CCC)C(=O)SCC,1.52,
COc1ccc2nc(N)sc2c1,-1.19,
ClCCCl,1.02,
CCC(O)OC(O)CC (centres undefined),,inactive
C=Cc1ccccc1Cl,-0.188,
c1ccc2c(c1)c1cccc3ccc4cccc2c4c31,0.246,
Cc1cccc([N+](=O)[O-])c1C,-0.267,
CCCCCCCCO,-0.285,
CC(C)=CCCC(C)CCO (centres undefined),5.39,
O=[N+]([O-])c1cccc(Cl)c1Cl,-0.0765,
CCO[Si](CCCN)(OCC)OCC,-0.841,
Clc1cc(Cl)c(Cl)cc1Cl,-0.33,
CCO,-0.508,
C=CC(=O)OCCOCCOCCOCCOC(=O)C=C,,inactive
Clc1cc(Cl)c(Cl)c(Cl)c1Cl,-1.28,
CCCCC(CC)CN (centres undefined),,inactive
O=NO,,inactive
c1ccc2c(c1)[nH]c1ccccc12,-0.888,
OCCNCCO,0.0163,
Nc1ccc(Cl)cc1Cl,0.206,
CCC(C)c1ccccc1O (centres undefined),,inactive
CC1=CC(C)(C)Nc2ccccc21,,inactive
CN(C)C=O,,inactive
Cc1ccc(N)c([N+](=O)[O-])c1,0.0606,
CCCCOCCO,,inactive
CC(=O)OC/C=C(\C)CCC=C(C)C,-0.18,
